Entries with a potency or affinity are not part of this list. Values without a mark were called inactive.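 The calls were made as follows: active = fluorescent signal decreased by at least 40%; inconclusive = no clear call, values can overlap the other calls; inactive = the rest, including activity opposite to the expected direction.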

A short description of this assay: inhibition of fibronectin matrix deposition – AH1F cells, Alexa488-fibronectin fluorescence, cherry-pick, set 2, dose response (AID 1117283).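 Also: AH1F fibroblasts given Alexa488-labelled fibronectin at 24 nM final.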 The following applies: AH1F fibroblasts, overnight; series mostly up to 35 µM; activity change, negative = inhibition: at the top concentration.
For `COCC(C)n1c(SCc2nc(N)nc(Nc3ccccc3C)n2)nc2ccccc2c1=O` (stereo not drawn), the “activity change, negative = inhibition” value was -3.15%. In the case of `CO[C@@H]1CN(C)C(=O)c2cc(NC(=O)Nc3cc(Cl)cc(Cl)c3)ccc2OC[C@H](C)NC[C@@H]1C` it was 0.389%.

As to `O=C(OCC(O)C(O)COC(=O)c1ccccc1)c1ccccc1` (stereo not drawn), the “activity change, negative = inhibition” value was -5.12%.

Source of the values: PubChem BioAssay AID1117283 (Broad Institute, 2014).
